This passage reports Potency results from PubChem BioAssay (NCATS).

Inconclusive results are not listed. Activity calls are given as the source filed them. Calls follow the shape of the dose curve; as a rule, active = well fitted curve in the direction sought with a large enough effect; inconclusive = small, poorly fitted or top-dose-only effect, or another doubt; inactive = no such curve, though single readings can be large; an effect the other way counts as inactive or inconclusive.

Test [1] is described as follows: qHTS of pediatric cancer cell lines to identify multiple opportunities for drug repurposing: Confirmatory screen for NB1643 cells (AID 1347109). Also: nearly all actives have a fitted effect of over 45% in size. In short, it runs like this:
(§1)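 Cells (500-1,000/well) rested 5 h, then received compounds for 48 h; metabolically active cells were measured by CellTiter-Glo luminescence. Final concentrations spanned up to 46 µM (MIPE, 11-point) or 0.59 nM-46 µM (NPC, 8-point) in primary screens, 11-point in follow-ups.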
A general note: In qHTS, concentration-response curves come from the screen itself.

The nature of test [2]: qHTS of pediatric cancer cell lines to identify multiple opportunities for drug repurposing: Confirmatory screen for LAN-5 cells (AID 1347113). Also: nearly all actives have a fitted effect of over 65% in size. In short, it runs like this:
as §1

The nature of test [3]: qHTS of pediatric cancer cell lines to identify multiple opportunities for drug repurposing: Confirmatory screen for BT-37 cells (AID 1347117). Also: nearly all actives have a fitted effect of over 55% in size. In a few lines:
as §1

Test [4] can be described thus: qHTS of pediatric cancer cell lines to identify multiple opportunities for drug repurposing: Confirmatory screen for U-2 OS cells (AID 1347122). Also: nearly all actives have a fitted effect of over 65% in size. In a few lines: as §1
A short description of test [5]: qHTS of pediatric cancer cell lines to identify multiple opportunities for drug repurposing: Confirmatory screen for Rh41 cells (AID 1347123).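 Also: 48 h compound exposure; nearly all actives have a fitted effect of over 60% in size.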 In a few lines:
as §1

Test [6] is described as follows: qHTS of pediatric cancer cell lines to identify multiple opportunities for drug repurposing: Confirmatory screen for OHS-50 cells (AID 1347128).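 Also: compound exposure lasted 48 h at 37 degrees C; nearly all actives have a fitted effect of over 55% in size.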 In a few lines: as §1
Test [7] is described as follows: qHTS of pediatric cancer cell lines to identify multiple opportunities for drug repurposing: Primary screen for Rh41 cells (AID 1347108). Also: nearly all actives have a fitted effect of over 70% in size. In a few lines: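 500-1,000 cells/well; 5 h pre-incubation 37 °C/5% CO2; compound pinned; 48 h; CellTiter-Glo, 15 min RT; luminescence. MIPE 11-pt from 0.78 nM, NPC 8-pt from 0.59 nM final. Bortezomib 2.3 µM final as positive control.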

Test [8] is described as follows: qHTS of pediatric cancer cell lines to identify multiple opportunities for drug repurposing: Primary screen for Rh30 cells (AID 1347107). Also: nearly all actives have a fitted effect of over 75% in size. In a few lines:
as §1

A short description of test [9]: qHTS of pediatric cancer cell lines to identify multiple opportunities for drug repurposing: Confirmatory screen for A673 cells (AID 1347110).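 Also: cells exposed to compound for 48 h before the viability read; nearly all actives have a fitted effect of over 65% in size.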 In short, it runs like this: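 Cells plated at 500-1,000/well were treated five hours later with multi-point dilutions up to 46 µM final. After two days, CellTiter-Glo was added and luminescence read.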
Test [10] in a line: qHTS of pediatric cancer cell lines to identify multiple opportunities for drug repurposing: Confirmatory screen for MG 63 (6-TG R) cells (AID 1347119). Also: nearly all actives have a fitted effect of over 55% in size. In short, it runs like this: as §1
A short description of test [11]: qHTS of pediatric cancer cell lines to identify multiple opportunities for drug repurposing: Confirmatory screen for control Hh wild type fibroblast cells (AID 1347121). Also: nearly all actives have a fitted effect of over 70% in size. In short, it runs like this:
as §1

Test [12] can be described thus: qHTS of pediatric cancer cell lines to identify multiple opportunities for drug repurposing: Confirmatory screen for RD cells (AID 1347124).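 Also: cells exposed to compound for 48 h before viability readout; nearly all actives have a fitted effect of over 65% in size.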 In a few lines:
as §1

The nature of test [13]: qHTS of pediatric cancer cell lines to identify multiple opportunities for drug repurposing: Confirmatory screen for Rh18 cells (AID 1347125). Also: nearly all actives have a fitted effect of over 55% in size. In short, it runs like this: as §1
Test [14] is described as follows: qHTS of pediatric cancer cell lines to identify multiple opportunities for drug repurposing: Confirmatory screen for Saos-2 cells (AID 1347127). Also: nearly all actives have a fitted effect of over 60% in size. In a few lines: as §1
Test [15] is described as follows: qHTS of pediatric cancer cell lines to identify multiple opportunities for drug repurposing: Confirmatory screen for SK-N-SH cells (AID 1347129).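 Also: cells exposed to compound for 48 h before viability read; nearly all actives have a fitted effect of over 60% in size.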 In short, it runs like this:
as §1

The target in the next test is Furin (Homo sapiens) (UniProt P09958). Briefly: Furin counterscreen qHTS for Zika virus inhibitors (AID 1347149). Also: nearly all actives have a fitted effect of over 70% in size. In short, it runs like this: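 Counterscreen measures cleavage of 2 microM BOC-RVRR-AMC, below its ~15 microM Km, by 5 nM full-length human furin at pH 7.0 after a 15-min compound preincubation. Inhibition derives from the 15-min fluorescence increase at 37C.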
Chain of Furin (Homo sapiens) (P09958 whole entry, looked up): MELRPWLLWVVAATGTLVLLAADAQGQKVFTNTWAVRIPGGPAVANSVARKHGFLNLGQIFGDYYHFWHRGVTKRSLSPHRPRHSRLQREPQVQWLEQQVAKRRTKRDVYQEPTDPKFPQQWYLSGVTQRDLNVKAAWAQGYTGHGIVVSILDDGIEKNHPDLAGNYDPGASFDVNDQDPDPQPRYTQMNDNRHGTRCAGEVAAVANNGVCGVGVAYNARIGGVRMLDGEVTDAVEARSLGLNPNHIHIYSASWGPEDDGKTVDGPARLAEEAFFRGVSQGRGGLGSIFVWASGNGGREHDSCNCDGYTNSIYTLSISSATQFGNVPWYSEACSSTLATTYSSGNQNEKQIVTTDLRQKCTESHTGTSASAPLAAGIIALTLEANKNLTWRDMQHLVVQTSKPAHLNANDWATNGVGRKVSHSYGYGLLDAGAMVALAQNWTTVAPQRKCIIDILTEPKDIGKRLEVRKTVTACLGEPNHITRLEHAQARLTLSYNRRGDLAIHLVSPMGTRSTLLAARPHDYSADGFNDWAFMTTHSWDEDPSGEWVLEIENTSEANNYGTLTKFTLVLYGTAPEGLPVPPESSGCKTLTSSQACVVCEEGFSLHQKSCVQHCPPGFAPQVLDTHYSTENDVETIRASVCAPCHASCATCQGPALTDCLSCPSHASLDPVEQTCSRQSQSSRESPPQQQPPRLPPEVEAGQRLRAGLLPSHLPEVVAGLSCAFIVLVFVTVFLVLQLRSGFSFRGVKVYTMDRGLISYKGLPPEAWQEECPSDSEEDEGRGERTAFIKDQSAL

The nature of test [16]: qHTS of pediatric cancer cell lines to identify multiple opportunities for drug repurposing: Confirmatory screen for SJ-GBM2 cells (AID 1347116). Also: nearly all actives have a fitted effect of over 60% in size. In short, it runs like this:
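Viability measured as metabolically active cells via CellTiter-Glo luminescence following 48 hours of compound exposure, 11-point dilutions in confirmatory testing. 500-1,000 cells/well plated 5 hours before dosing; controls were DMSO and 2.3 µM bortezomib.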

Test [17] is described as follows: qHTS of pediatric cancer cell lines to identify multiple opportunities for drug repurposing: Confirmatory screen for TC32 cells (AID 1347118). In short, it runs like this: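 Measured quantity: luminescence from CellTiter-Glo, reflecting metabolically active TC32 cells following 48 h of compound. Curves came straight from multi-point titrations, with 8 or 11 points in primary and 11 in confirmatory screening.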

A short description of test [18]: qHTS of pediatric cancer cell lines to identify multiple opportunities for drug repurposing: Confirmatory screen for Rh30 cells (AID 1347126). Also: nearly all actives have a fitted effect of over 55% in size. In a few lines: as §1
For test [19], the target named is N-terminal Xaa-Pro-Lys N-methyltransferase 1 (Homo sapiens) (UniProt Q9BV86). Briefly: qHTS Assay for Inhibitors of N-terminal methyltransferase 1 (NTMT1): LOPAC validation of the NTMT1 SAHH-coupled ThioGlo3 Assay (AID 1347143).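 Also: SAH from peptide methylation measured as thiol fluorescence via SAHH coupling and ThioGlo3; nearly all actives have a fitted effect of over 70% in size.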 In short, it runs like this: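 NTMT1 125nM + cpds (various conc.), 1 min RT; add SAM 100uM/SAHH 10uM/ThioGlo3 15uM (addition mix). SAHH-coupled thiol detection, Ex340/Em450, t0 and 30 min RT; signal normalized to background. LOPAC 1280-cpd pilot.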
Chain of N-terminal Xaa-Pro-Lys N-methyltransferase 1 (Homo sapiens) (Q9BV86 whole entry, looked up): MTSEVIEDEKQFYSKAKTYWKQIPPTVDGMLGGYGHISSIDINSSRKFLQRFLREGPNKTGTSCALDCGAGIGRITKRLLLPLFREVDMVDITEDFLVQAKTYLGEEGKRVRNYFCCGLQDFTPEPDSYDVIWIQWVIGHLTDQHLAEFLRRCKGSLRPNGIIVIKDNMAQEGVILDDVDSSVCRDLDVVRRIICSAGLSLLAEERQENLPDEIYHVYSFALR
Potency is read from the fitted curve at half-maximal effect.

Take `Cc1c(C(=O)Nc2cccc(C(F)(F)F)c2)cc(-c2ccccc2)n1CCCN1CCOCC1`: the Potency was 42700 nM (active) in [1]; 42700 nM (active) in [2]; 42700 nM (active) in test [3]; 24000 nM (active) in [4]; 21400 nM (active) in test [5]; 42700 nM (active) in test [6].
On to `CCNC(=O)C[C@@H]1N=C(c2ccc(Cl)cc2)c2cc(OC)ccc2-n2c(C)nnc21`, for which the Potency in [7] was 5900 nM (active).
Consider `O=C1C(I)=CC(=C(c2cc(I)c(O)c(I)c2)c2ccccc2C(=O)O)C=C1I`, for which the Potency entry in test [8], in test [1], in [3], in test [10], in test [11] and in test [12] was “inactive” in each case. For the same molecule, the Potency result in [13], in test [14], in [6] and in test [15] was “inactive” in each case. The figures for the Potency (in test [9]; in [5]; with Furin (Homo sapiens)) were 3690 nM (active), 9270 nM (active) and 18700 nM (active), respectively.
Regarding `CS(=O)(=O)c1ccc(C(=O)C2C(=O)CCCC2=O)c([N+](=O)[O-])c1`, the Potency entry in [8], in test [1], in test [9], in test [2], in [16] and in test [3] was “inactive” throughout. Moreover, the Potency entry in test [17], in test [10], in test [11], in test [4], in [5] and in test [12] was “inactive” throughout. Besides, the Potency entry in test [13], in test [18], in test [14], in [6] and in test [15] was “inactive” each time.
As for `CC[C@H]1C=CC=CC[C@@H](C)[C@H](O)[C@@](C)(O)C(=O)[C@@H](C)[C@H](O)[C@@H](C)C(=O)[C@@H](C)[C@H](O)[C@@H](C)C=CC(=O)O[C@@H]2[C@@H](C)[C@H](CC1)O[C@]1(CC[C@H](C)[C@H](C[C@@H](C)O)O1)[C@H]2C`, the Potency result in test [8], in [13] and in [6] was “inactive” each time. The Potency was 20800 nM (active) in [16]; 58.5 nM (active) in test [3]; 1850 nM (active) in test [17]; 117 nM (active) in test [10]; 117 nM (active) in test [11]; 4.6 nM (active) in [4]. In addition, the Potency in [12] was 4140 nM (active).
Consider `CC(C)(O)C=CC(=O)[C@](C)(O)[C@H]1[C@H](O)C[C@]2(C)[C@@H]3CC=C4[C@@H](C=C(O)C(=O)C4(C)C)[C@]3(C)C(=O)C[C@@]12C`, for which the Potency in [8] was 8330 nM (active); in [1] it was 117 nM (active); in [9] it was 5220 nM (active); in [2], 58.5 nM (active); in [16], 1650 nM (active); in test [3], 827 nM (active). The Potency is 827 nM (active) in [17]; 117 nM (active) in test [10]; 2610 nM (active) in test [11]; 208 nM (active) in test [4]; 208 nM (active) in test [5]; 465 nM (active) in [12]. Further, the Potency in test [13] is 147 nM (active); in [18], 827 nM (active); in [14], 147 nM (active); in test [6], 1470 nM (active); in test [15] it was 264 nM (active).
As to `COc1cc([C@@H]2c3cc4c(cc3[C@@H](O)C3COC(=O)C32)OCO4)cc(OC)c1O` (some centres undefined), the Potency entry in [8], in test [16], in [11], in test [13], in test [18] and in test [14] was “inactive” each time. Moreover, the Potency result in test [6] and in test [15] was “inactive” throughout. Besides, the Potency in test [9] was 522 nM (active); in test [3], 737 nM (active); in test [17] it was 585 nM (active); in test [10], 293 nM (active).
Regarding `CC(C)NC(C)Cc1ccc(I)cc1` (centres undefined), the Potency entry in test [19] was “inactive”.
`Cc1c(C(=O)c2cccc3ccccc23)c2cccc3c2n1[C@H](CN1CCOCC1)CO3`: the Potency in test [7] was 20900 nM (active).
For `CC(=Cc1csc(C)n1)[C@@H]1C[C@H]2O[C@@H]2CCC[C@H](C)[C@@H](O)[C@@H](C)C(=O)C(C)(C)[C@@H](O)CC(=O)O1`, the Potency result in test [8] and in test [11] was “inactive” throughout. Besides, the Potency in test [9] is 18.5 nM (active); in [16], 104 nM (active); in test [17], 14.7 nM (active); in [10], 16.5 nM (active); in test [5] it was 36.9 nM (active); in test [12], 46.5 nM (active). Moreover, the values for the Potency in [14] and in test [6] were 29.3 nM (active) and 32.9 nM (active), respectively.
Turning to `S=C(SSC(=S)N1CCCCC1)N1CCCCC1`, the Potency entry in test [8], in test [11] and in [15] was “inactive” each time. For the same molecule, the Potency was 10400 nM (active) in test [9]; 1040 nM (active) in test [2]; 2610 nM (active) in test [17]; 329 nM (active) in test [5]; 36900 nM (active) in test [18].
In the case of `Nc1c(Cl)c(Cl)c(Cl)c(Cl)c1Cl`, the Potency entry (in test [8]; in test [7]; with Furin (Homo sapiens)) was “inactive” each time.
As for `CC(=Cc1csc(C)n1)[C@@H]1C[C@H]2O[C@]2(C)CCC[C@H](C)[C@@H](O)[C@@H](C)C(=O)C(C)(C)[C@@H](O)CC(=O)O1`, the Potency entry in [8] and in [18] was “inactive” in each case. Also, the Potency in test [9] was 7.4 nM (active); in [3] it was 5.2 nM (active); in [17], 3.7 nM (active); in [10], 3.3 nM (active); in test [4], 26.1 nM (active); in test [5] it was 10.4 nM (active). The Potency in test [14] and in test [6] was 13.1 nM (active) throughout.
As to `CC=C(C)C(=O)N[C@@H](c1ccccc1)[C@@H](O)C(=O)O[C@H]1C[C@@]2(O)[C@@H](OC(=O)c3ccccc3)[C@@H]3[C@]4(OC(C)=O)CO[C@@H]4C[C@H](O)[C@@]3(C)C(=O)[C@H](OC(C)=O)C(=C1C)C2(C)C`, the Potency result in test [8], in test [2], in test [11] and in test [13] was “inactive” throughout. The Potency in test [9] was 32.9 nM (active); in test [3], 52.2 nM (active); in [10] it was 29.3 nM (active); in test [14] it was 41.4 nM (active); in [6] it was 41.4 nM (active).
Take `COC1=CC(C)=C[C@@H](C)[C@@H](O)[C@@H](C)CC(C)=CC=C[C@H](OC)[C@H]([C@@H](C)[C@@H](O)[C@H](C)[C@@]2(O)C[C@@H](O)[C@H](C)[C@@H](C(C)C)O2)OC1=O`: the Potency in [7] is 16600 nM (active); in test [18] it was 10400 nM (active). In addition, the Potency entry in test [9], in test [10], in [11], in [4], in test [5] and in [15] was “inactive” each time.
Regarding `CC[C@@]1(O)C(=O)OCc2c1cc1n(c2=O)Cc2cc3ccccc3nc2-1`, the Potency in test [1] is 131 nM (active); in test [9] it was 46.5 nM (active); in test [2] it was 58.5 nM (active); in test [16], 104 nM (active); in test [3] it was 36.9 nM (active); in [17] it was 18.5 nM (active). The Potency in test [10] was 73.7 nM (active); in [4], 1040 nM (active); in [5], 369 nM (active); in test [12], 465 nM (active); in test [13] it was 827 nM (active); in test [18], 737 nM (active). In addition, the Potency in test [14] is 104 nM (active); in [6], 147 nM (active); in test [15], 2090 nM (active); in test [19], 3550 nM (active).
Turning to `COc1ccc(C(=O)c2c(C)n(CCN3CCOCC3)c3cc(I)ccc23)cc1`, the Potency result in [8], in test [11] and in [15] was “inactive” each time. The Potency in test [9] is 26100 nM (active); in [10] it was 14700 nM (active); in [4] it was 16500 nM (active); in test [5], 9270 nM (active).
